Whole data set: some 39,000 sequences, median “fluorescence intensity (a.u.)” near 4,300, cut for the highest 2% near 39,000. What follows is part of a selection rich in the highest values, with near analogues and random picks from the rest.

For the assay, the target named is T1, OsSMF1 (Oryza sativa, UniProt Q6ZLB0 1-436).
T1 sequence: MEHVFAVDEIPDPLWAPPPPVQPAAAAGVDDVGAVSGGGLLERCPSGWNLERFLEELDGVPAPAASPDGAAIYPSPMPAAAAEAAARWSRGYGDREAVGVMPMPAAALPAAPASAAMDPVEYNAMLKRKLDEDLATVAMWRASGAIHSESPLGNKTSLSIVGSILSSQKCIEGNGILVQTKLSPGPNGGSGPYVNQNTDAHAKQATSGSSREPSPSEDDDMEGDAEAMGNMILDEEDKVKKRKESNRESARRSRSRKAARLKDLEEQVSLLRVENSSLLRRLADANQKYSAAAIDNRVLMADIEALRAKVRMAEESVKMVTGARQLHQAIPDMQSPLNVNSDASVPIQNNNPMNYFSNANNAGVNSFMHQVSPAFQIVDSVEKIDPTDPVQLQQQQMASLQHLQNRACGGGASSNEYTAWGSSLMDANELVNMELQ
Description: protein-binding microarray (RPBM); PBS, 2% BSA, 51.3 ng/ul salmon testes DNA, 50 uM zinc acetate, 200 nM TF, 25 C, 1 h; high values mean tight binding. The note with it: protein: recombinant; tags: N-terminal polyhistidine and DsRed monomer fusion (pET32a); chain copies: 2; label: CyDye5-dUTP incorporated in the synthesized complementary strand; 3' TTTTT single-stranded linker to array surface; dsDNA, one strand shown. The procedure, abridged:
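In PBS with 2% BSA, salmon testes DNA and 50 µM zinc acetate, 200 nM protein was incubated on a custom Agilent array at 25 °C for 1 h and then washed off. The array had been made double-stranded by primer extension with Cy5-dUTP and blocked with 2% BSA. The proteins were transcription factors fused N-terminally to polyhistidine and DsRed, expressed in E. coli BL21-CodonPlus and purified on Ni–NTA. The binding signal is per-feature fluorescence intensity (arbitrary units) from an Axon 4000B scanner.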
For “CTGCAGCAAACGACCAGCCATGTCACAGGTTGTGAAGGTCCGGAGTCACCTAGTGCAG”, the binding signal is 4600 fluorescence intensity (a.u.).

As for “TGGCTATACTATTGAACTTGCTCTCGTGGGACCCACATACCGGAGTCACCTAGTGCAG”, the binding signal was 3680 fluorescence intensity (a.u.).

As to “AGTGAAGTCACAAGGAAGTGACGAGGATGAGGACGAGGAGCGGAGTCACCTAGTGCAG”, the binding signal is 28700 fluorescence intensity (a.u.).

Consider “TTTATGATAACTTTGAGTCATATCATTTTGGTAAGTCCTACGGAGTCACCTAGTGCAG”, for which the binding signal is 3140 fluorescence intensity (a.u.).

Regarding “TTTCTTAACTCGACACGCAATGTATTGTTATTTACGATTCCGGAGTCACCTAGTGCAG”, the binding signal was 3740 fluorescence intensity (a.u.).

On to “TCATCATCAAGACTGAGTCACTGACACGTGTGCACCTATGCGGAGTCACCTAGTGCAG”, for which the binding signal is 27900 fluorescence intensity (a.u.).

For “ACACTGCCACGTCAGCGCCACGTTAGCAAAACCGTCCTCCCGGAGTCACCTAGTGCAG”, the binding signal is 35500 fluorescence intensity (a.u.).

“TTGGGCGAGGTAGAGGCGGCGCCGGTGTCATCACCGTCGTCGGAGTCACCTAGTGCAG”: the binding signal was 5140 fluorescence intensity (a.u.).

Turning to “GATATATATACGCGTTCATCAGCGTACGTTCTTATAGCTACGGAGTCACCTAGTGCAG”, the binding signal was 40100 fluorescence intensity (a.u.).

Turning to “TACGATGAGTCATTTATTGATTATTGTATTAATGTTCCTTCGGAGTCACCTAGTGCAG”, the binding signal was 11500 fluorescence intensity (a.u.).

As to “AAGTTCACAGTGCTGACCACGGTCAAGGTGCCACGTCATCCGGAGTCACCTAGTGCAG”, the binding signal was 35200 fluorescence intensity (a.u.).

For the sequence “GTAAAGCCTCGATATATCGATCGATTCCAGCTGTGGCACCCGGAGTCACCTAGTGCAG”, the binding signal was 3620 fluorescence intensity (a.u.).

With “TACTTTAAGTACATGTATTAGTCAGCTGATATATACCTCACGGAGTCACCTAGTGCAG”, the binding signal is 4310 fluorescence intensity (a.u.).

As to “AGAAGGGGAGAAAAGGAAACCGATCTCGGTCATGGCCACGCGGAGTCACCTAGTGCAG”, the binding signal was 50900 fluorescence intensity (a.u.).

As to “TCCGCGGCTCCGCGCTCTCCCCTCGCCGGTGTCACCGCTCCGGAGTCACCTAGTGCAG”, the binding signal was 3390 fluorescence intensity (a.u.).

Consider “GGGGAGGAGGACGAGTAACAGACGTGGTGGCCGCCGAGGCCGGAGTCACCTAGTGCAG”, for which the binding signal is 3490 fluorescence intensity (a.u.).

Turning to “CTACCAGACCCGTGGGCCGGCTCTGCCTCGCCTAATCCAGCGGAGTCACCTAGTGCAG”, the binding signal is 47000 fluorescence intensity (a.u.).

As for “TCGTCGCCCACTGCCACCGCTGACGTCACCGCACTCTCGCCGGAGTCACCTAGTGCAG”, the binding signal is 30500 fluorescence intensity (a.u.).

For “GTGGAGGCGAGGCGGCGAGAGGCGGGTAGCAGTGGAGGAGCGGAGTCACCTAGTGCAG”, the binding signal was 3430 fluorescence intensity (a.u.).

Consider “CGTCCGTGCGAATGATTGCATCTGCGCGAGCGACGCCGTTCGGAGTCACCTAGTGCAG”, for which the binding signal is 3430 fluorescence intensity (a.u.).

In the case of “GTGATATTCTGTCTTCCTGTGATATCAGCACTGTTTTATGCGGAGTCACCTAGTGCAG”, the binding signal was 3450 fluorescence intensity (a.u.).

For the sequence “ATTGAAAATTTTGTTTGAGTGCACATCGTGTGCATTTTATCGGAGTCACCTAGTGCAG”, the binding signal was 8920 fluorescence intensity (a.u.).

As for “GGCGCTGATGTCATGCTGACGTCAGTGCCTGATTTTGCTCCGGAGTCACCTAGTGCAG”, the binding signal is 56100 fluorescence intensity (a.u.).

Consider “GTTACATACTGTGATAGTTTGTTTAATGCTAAATCTAGTACGGAGTCACCTAGTGCAG”, for which the binding signal is 43300 fluorescence intensity (a.u.).

For the sequence “GAGGAGGAGGAGGCTGATGTGGCAGCCTGACATGTGGGGCCGGAGTCACCTAGTGCAG”, the binding signal is 7020 fluorescence intensity (a.u.).

Regarding “CGCCGCCGGCCGCGCCGCCGCTGCCGCCGTCGCCCCGCGCCGGAGTCACCTAGTGCAG”, the binding signal is 3450 fluorescence intensity (a.u.).

For “TTTAATGATCTTATAAATTGTAATGCTGATAGGTGGTTATCGGAGTCACCTAGTGCAG”, the binding signal was 3590 fluorescence intensity (a.u.).

For “TCGGATCGAATTGCCACGTAAGCGCCACGTCGATGCCACACGGAGTCACCTAGTGCAG”, the binding signal is 33000 fluorescence intensity (a.u.).

Regarding “TGGTTGTATTAGGTTAATAAGCCACGTCAGTGAAAAGCACCGGAGTCACCTAGTGCAG”, the binding signal was 16100 fluorescence intensity (a.u.).

As to “TCCCCAAGTCAGTCAATGCCATCACTGTCATCTGCTCTCACGGAGTCACCTAGTGCAG”, the binding signal was 3200 fluorescence intensity (a.u.).

Consider “CTTGTTTGATCAAACCGATGCGACGCAGAGAGAGAGAGGTCGGAGTCACCTAGTGCAG”, for which the binding signal was 39400 fluorescence intensity (a.u.).

Turning to “TTCATAGAGAGGGCCGGCAACGGCCTAGGCACGCTGGTGTCGGAGTCACCTAGTGCAG”, the binding signal is 34700 fluorescence intensity (a.u.).

As to “GGGCCAATCTAGTTGTCAACTTCTACTACTGCTAGGAGGACGGAGTCACCTAGTGCAG”, the binding signal was 3410 fluorescence intensity (a.u.).

Regarding “CAGTTAACCACCTAACTGATCAAACTCATTCATGTCACTCCGGAGTCACCTAGTGCAG”, the binding signal is 5110 fluorescence intensity (a.u.).

With “TTCCATCCAGAGTGCGTCACGAACGCGCCAGTCGCCCGGTCGGAGTCACCTAGTGCAG”, the binding signal was 3990 fluorescence intensity (a.u.).

Turning to “CCTTCCAACATGTTTATTATGCATGAGATGTGTGCAACGACGGAGTCACCTAGTGCAG”, the binding signal is 3360 fluorescence intensity (a.u.).

“CGCGCGCGCCGCCGCCGGTCGGTAACGACGGCGACGATGACGGAGTCACCTAGTGCAG”: the binding signal was 65500 fluorescence intensity (a.u.).

For the sequence “TCTCCCAGGCCACCATCGGCGTCCACATCCCGCCGTCCGCCGGAGTCACCTAGTGCAG”, the binding signal is 3510 fluorescence intensity (a.u.).

Regarding “GTAATTAAATTAAATTAAATTGATTAATACCAACCCTGGTCGGAGTCACCTAGTGCAG”, the binding signal is 24500 fluorescence intensity (a.u.).

Consider “CCGAGCCACGTCGCGCCGCCGCCGCTGCTGTGCCGCCGCGCGGAGTCACCTAGTGCAG”, for which the binding signal is 5650 fluorescence intensity (a.u.).

For “CAGAGGCAAACGTACGTGGAGGCAGGAGGAGTGGTCACCGCGGAGTCACCTAGTGCAG”, the binding signal is 4440 fluorescence intensity (a.u.).

With “ATTTTATTATTCTTGCAGATCAAATTGCCACGTAAGCGTCCGGAGTCACCTAGTGCAG”, the binding signal was 47800 fluorescence intensity (a.u.).

Values taken from article PMC7819943, “Rice protein-binding microarrays: a tool to detect cis-acting elements near promoter regions in rice”.
